From PubChem BioAssay (NCATS) come the findings set out here.

Records with an inconclusive call do not appear. Active and inactive are the calls of the source. Calls follow the shape of the dose curve; as a rule, active = well fitted inhibition curve with a large enough effect; inconclusive = small, poorly fitted or top-dose-only effect; inactive = flat fitted curve, though single readings scatter.

Common to all, as to experiment: qHTS profiling for inhibitors of Plasmodium falciparum proliferation (AID 504749); also: nearly all actives have a fitted effect of over 60% in size
Common to all, as to conditions: P. falciparum in erythrocytes, SYBR Green DNA, 72 h; series mostly up to 28.7 µM
(In general: Quantitative high-throughput screening tests each substance at several concentrations.)

One assay concerns DIV17. The gist of the method:
(§1)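 Readout was DNA-dye fluorescence from lysed cultures, ex 485/em 535 nm. Parasitized red cells had grown 72 h with compound; data scaled between 0.29 uM artemisinin and DMSO wells and corrected using vehicle-only plates.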

The subject of the next assay is DIV30. The gist of the method: as §1
The next assay has as its system Dd2. The gist of the method:
as §1

A further assay has as its system ECU. Put shortly: as §1
A further assay concerns FAB9. The gist of the method:
as §1

The next assay has as its system GB4. Put shortly: as §1
The test system of the next assay is HB3. The gist of the method: as §1
Another assay deals with ICS. The gist of the method:
as §1

In the next assay the test system is JCK. Put shortly: as §1
The subject of the next assay is N140. Put shortly:
as §1
Potency is read from the fitted curve at half-maximal effect.

On to `CCN(CC)CCOc1ccc(Cc2ccccc2)cc1`, for which the Potency entry in the assay on DIV17, in the assay with DIV30, in the assay on Dd2, in the assay with ECU, in the assay with FAB9 and with GB4 was “inactive” in each case. The Potency entry in the assay on HB3, with ICS, with JCK and with N140 was “inactive” throughout.
As for `Cc1c(OCC(F)(F)F)ccnc1CS(=O)c1nc2ccccc2[nH]1` (stereo unspecified), the Potency entry in the assay on DIV17, with DIV30, with Dd2, in the assay with ECU, in the assay with FAB9 and in the assay with GB4 was “inactive” throughout. Moreover, the Potency result in the assay on HB3, in the assay with JCK and with N140 was “inactive” in each case.
As for `O=C1c2ccccc2-c2n[nH]c3cccc1c23`, the Potency result with DIV17, with DIV30, with Dd2, with ECU, in the assay with FAB9 and in the assay with HB3 was “inactive” each time. Also, the Potency result with JCK and in the assay on N140 was “inactive” throughout.
Regarding `Nc1cc(C(Cl)=C(Cl)Cl)c(S(N)(=O)=O)cc1S(N)(=O)=O`, the Potency result in the assay on DIV17, in the assay on DIV30, in the assay with Dd2, in the assay on ECU, in the assay on FAB9 and in the assay on GB4 was “inactive” in each case. For the same molecule, the Potency result in the assay on HB3, in the assay on ICS, in the assay on JCK and in the assay on N140 was “inactive” in each case.
As for `Clc1ccc(C(Cn2ccnc2)OCc2ccsc2Cl)c(Cl)c1` (stereo unspecified), the Potency was 1690 nM (active) in the assay with DIV17; 4780 nM (active) in the assay with DIV30; 3160 nM (active) with Dd2; 1410 nM (active) with ECU; 1690 nM (active) in the assay with GB4; 3160 nM (active) in the assay with HB3. Moreover, the Potency in the assay on ICS was 1000 nM (active); in the assay with JCK, 5010 nM (active); in the assay with N140, 2820 nM (active).
Take `CCCOc1ccc2nc(NC(=O)OC)[nH]c2c1`: the Potency result in the assay on DIV17, in the assay with DIV30, in the assay with Dd2, with ECU, with FAB9 and in the assay with GB4 was “inactive” each time. The Potency entry in the assay with HB3, in the assay with ICS, in the assay on JCK and in the assay with N140 was “inactive” each time.
With `CCCCc1ccc2nc(NC(=O)OC)[nH]c2c1`, the Potency entry in the assay with DIV17, in the assay with DIV30, in the assay on Dd2, in the assay on ECU, in the assay on FAB9 and in the assay with GB4 was “inactive” each time. The Potency result with HB3, with ICS, in the assay with JCK and in the assay on N140 was “inactive” in each case.
Regarding `CN(C)c1ccc2nc3ccc(=[N+](C)C)cc-3sc2c1`, the Potency in the assay on DIV17 is 19 nM (active); in the assay on DIV30, 67.5 nM (active); in the assay with Dd2, 39.8 nM (active); in the assay on ECU, 25.1 nM (active); with FAB9, 31.6 nM (active); in the assay with GB4, 30.1 nM (active). In addition, the Potency was 22.4 nM (active) in the assay with HB3, 7.1 nM (active) with ICS and 56.2 nM (active) in the assay on N140.
Turning to `COC(=O)C1=C(C)NC(C)=C(C(=O)OCCCN2CCC(c3ccccc3)(c3ccccc3)CC2)C1c1cccc([N+](=O)[O-])c1` (stereo unspecified), the Potency in the assay with DIV17 was 4260 nM (active); with DIV30 it was 4780 nM (active); in the assay with Dd2, 3550 nM (active); in the assay with ECU it was 4470 nM (active); in the assay with GB4 it was 1900 nM (active); in the assay with HB3, 8910 nM (active). The Potency in the assay on ICS was 1410 nM (active); in the assay on N140, 5010 nM (active).
`CC1(C)CCC(C)(C)c2cc(NC(=O)c3ccc(C(=O)O)cc3)ccc21`: the Potency result in the assay on DIV17, with DIV30, in the assay with Dd2, in the assay with ECU, with FAB9 and in the assay on GB4 was “inactive” in each case. For the same molecule, the Potency result in the assay on HB3, in the assay with ICS, with JCK and in the assay on N140 was “inactive” each time.
Turning to `O=C(NC(Cc1cc(=O)[nH]c2ccccc12)C(=O)O)c1ccc(Cl)cc1` (stereo unspecified), the Potency result with DIV17, in the assay on DIV30, with Dd2, with ECU, in the assay on FAB9 and in the assay with GB4 was “inactive” throughout. The Potency entry in the assay on HB3, in the assay on ICS, in the assay with JCK and in the assay on N140 was “inactive” in each case.
Consider `CCN(CCO)CCCC(C)Nc1ccnc2cc(Cl)ccc12` (stereo unspecified), for which the Potency entry in the assay on DIV17, in the assay on DIV30, with Dd2, in the assay on ICS, in the assay with JCK and in the assay on N140 was “inactive” each time. The Potency with FAB9 is 1410 nM (active); in the assay with HB3 it was 1000 nM (active).
With `CN1C(C(=O)Nc2ccccn2)=C(O)c2sccc2S1(=O)=O`, the Potency entry with DIV17, in the assay with DIV30, in the assay on Dd2, with ECU, with FAB9 and in the assay with GB4 was “inactive” throughout. Besides, the Potency result in the assay with HB3, in the assay with ICS, in the assay with JCK and in the assay on N140 was “inactive” each time.
Consider `N=C(N=C(N)N)N1CCOCC1`, for which the Potency result in the assay on DIV17, in the assay on DIV30, in the assay on Dd2, in the assay with ECU, in the assay on FAB9 and in the assay on GB4 was “inactive” each time. Besides, the Potency entry in the assay with HB3, with ICS, in the assay with JCK and with N140 was “inactive” throughout.
On to `CN(c1nccc(=O)[nH]1)C1CCN(c2nc3ccccc3n2Cc2ccc(F)cc2)CC1`, for which the Potency result in the assay on FAB9, in the assay on HB3 and in the assay with JCK was “inactive” in each case. In the assay on ICS, the Potency is 10000 nM (active).
With `N=C(N)c1ccc2cc(OC(=O)c3ccc(N=C(N)N)cc3)ccc2c1`, the results for the Potency with GB4 and in the assay on ICS were 5360 nM (active) and 7080 nM (active), respectively. Also, in the assay on JCK, the Potency result is “inactive”.
Turning to `NNc1nncc2ccccc12`, the Potency was 5100 nM (active) in the assay on DIV17, 3980 nM (active) with Dd2, 3980 nM (active) in the assay on HB3 and 1410 nM (active) with ICS.
`CN1CCC(=C2c3ccccc3CCc3sccc32)CC1`: the Potency in the assay with DIV17 is 4260 nM (active); with Dd2 it was 5010 nM (active); in the assay with GB4, 6010 nM (active); with ICS, 8910 nM (active). The Potency result in the assay on ECU and with FAB9 was “inactive” in each case.
For `CCC[C@@H]1C[C@@H](C(=O)N[C@@H]([C@H]2O[C@H](SC)[C@H](O)[C@@H](O)[C@H]2O)[C@@H](C)O)N(C)C1`, in the assay with Dd2, the Potency is 8.9 nM (active). Besides, the Potency result in the assay on FAB9 and in the assay with JCK was “inactive” throughout.
